TDP1 block: TDP1 (human) enzyme inhibition. Q9NUW8. recombinant TDP1, AlphaScreen DNA substrate cleavage. Potency, µM (doses to about 130 µM), without a hit: at the highest dose activity change, negative = inhibition, most hits filed as inhibitors. actives 0.28% (n = 350,000); also: potency is read from the fitted curve at half-maximal effect; nearly all actives have a fitted effect of over 40% in size
Target sequence (Q9NUW8 whole entry, looked up): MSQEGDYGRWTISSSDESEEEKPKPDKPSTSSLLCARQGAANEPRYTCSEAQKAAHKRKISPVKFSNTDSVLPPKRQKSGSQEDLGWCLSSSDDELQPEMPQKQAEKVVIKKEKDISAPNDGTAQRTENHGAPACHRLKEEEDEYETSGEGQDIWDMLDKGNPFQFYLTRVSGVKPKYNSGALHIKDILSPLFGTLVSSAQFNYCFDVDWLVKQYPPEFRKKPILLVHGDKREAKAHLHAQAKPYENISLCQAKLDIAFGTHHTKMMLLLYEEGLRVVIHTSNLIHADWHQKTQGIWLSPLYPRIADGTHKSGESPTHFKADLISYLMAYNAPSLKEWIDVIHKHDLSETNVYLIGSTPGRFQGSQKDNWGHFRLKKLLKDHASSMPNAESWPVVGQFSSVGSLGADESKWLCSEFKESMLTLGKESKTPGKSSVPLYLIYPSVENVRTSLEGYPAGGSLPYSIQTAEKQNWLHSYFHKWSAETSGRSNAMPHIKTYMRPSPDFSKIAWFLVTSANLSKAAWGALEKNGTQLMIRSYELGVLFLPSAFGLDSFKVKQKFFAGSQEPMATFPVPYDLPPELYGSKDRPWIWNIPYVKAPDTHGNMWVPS
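Here, a 5' biotin and 3' phosphotyrosine-FITC DNA oligonucleotide reports Tdp1 activity: intact substrate bridges AlphaScreen beads, while cleavage leaves a 3' phosphate and drops signal. All incubations at room temperature.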
DT40 TDP1 CPT: growth inhibition of DT40 Tdp1-/-;hTDP1 cells with camptothecin (screen for TDP1 inhibitors). actives 12% (n = 420,000). Potency, µM (top dose mostly 46.2 µM), for inactives: at the top dose activity change, negative = growth inhibition, actives largely listed as inhibitors. chicken DT40 Tdp1-/-;hTDP1 cells + 20 nM CPT, ATP luminescence, 48 h; also: potency is read from the fitted curve at half-maximal effect; nearly all actives have a fitted effect of over 55% in size
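Cell growth measured by CellTiter-Glo luminescence after a minimum 48 h, 37 C compound exposure with 20 nM CPT in Tdp1-knockout DT40 cells stably expressing hTDP1, seeded 400/well; qHTS titration format.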
Six1-Eya2 inh: inhibitors of human Six1/Eya2 interaction. Q15475+O00167. AlphaScreen GST-Six1/His-Eya2 binding, biochemical; hits give low values. activity change, % (test concentration not listed). actives 0.56% (n = 360,000); in the data active = activity change below about -65%; inconclusive = mostly about -30% to -63%
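AlphaScreen with GST-Six1 and His-Eya2 (5X mix: 250 nM and 500 nM), glutathione donor and nickel acceptor beads; buffer 50 mM Tris pH 8.0, 300 mM NaCl, 1 mM TCEP; 1 h at 37 C in the dark.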
CtBP-E1A blk: blocks the CtBP interaction with E1A. activity change, % (concentration not given with the values). AlphaScreen GST-E1A/His-CtBP binding, 1536-well; hits give low values. actives 0.49% (n = 340,000); in the data active = activity change below about -65%; inconclusive = mostly about -30% to -63%
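Homogeneous bead-based format: GST-tagged E1A captured on glutathione donor beads, His-tagged CtBP on nickel acceptor beads; compounds precede bead addition by 2 h at 37 °C.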
IL1B secr inh: inhibitors of inflammasome signaling (IL-1 beta secretion); activity change, % at 57.5 µM; actives 4.7% (n = 360,000); THP-1 LPS/ATP IL-1B secretion, AlphaLISA, 16 h; hits give low values; in the data active = activity change below about -50%; inconclusive = mostly about -30% to -49%
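Secreted IL-1B measured by AlphaLISA bead assay after 16 h compound exposure of THP-1 cells; compounds (final up to 57.5 uM) added 1 h before LPS (250 ng/mL) and ATP (1.25 mM) stimulation; lower signal means less secretion.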
TDP1 cell noCPT: qHTS for Inhibitors of human tyrosyl-DNA phosphodiesterase 1 (TDP1): qHTS in cells in absence of CPT. DT40 Tdp1-/- hTDP1 cells, no CPT, ATP luminescence, 48 h. Potency, µM (highest dose often 46.2 µM), for the others: at the top dose activity change, negative = growth inhibition, actives largely listed as inhibitors. actives 15% (n = 420,000). AID 686978, 2013; also: potency is read from the fitted curve at half-maximal effect; nearly all actives have a fitted effect of over 55% in size
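Luminescent ATP content (CellTiter-Glo) served as the growth readout. Knockout chicken DT40 cells expressing human TDP1 were exposed to compounds without camptothecin for a minimum 48 hr at 37 °C.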
The depositor's hits bear a star; ? = inconclusive; · = no result given; [ ] = remark or other dose. Rows were chosen to be rich in hits. Some 18% of all compounds tested hit in one or more screens of this group. Unless noted, calls follow the shape of the dose curve; as a rule, active = well fitted curve in the direction sought with a large enough effect; inconclusive = small, poorly fitted or top-dose-only effect, or another doubt; inactive = no such curve, though single readings can be large; an effect the other way counts as inactive or inconclusive. % is scaled to controls: 0 for no effect and ±100 for the full control effect.

SMILES | TDP1 block | DT40 TDP1 CPT | Six1-Eya2 inh | CtBP-E1A blk | IL1B secr inh | TDP1 cell noCPT
O=C(NNC1=C(C(=O)C(F)(F)F)CCC1)c1ccc(Cl)cc1 | 10% | ? | -4 | 18 | 82 | ?
O=C(NCCc1cn2ccccc2n1)c1cc(COc2ccc3ncccc3c2)on1 | 3% | 4.1µM* | 14 | -10 | -11 | 5.8µM*
COC(=O)c1ccc(Cl)cc1NC(=O)N1CC2CCCN2c2ccccc21 (centres undefined) | 3% | ? | · | · | · | ?
Cc1cccc(NS(=O)(=O)c2ccc(C(=O)NCC(c3ccco3)N3CCCCC3)cc2)c1C (centres undefined) | -7% | ? | -13 | -2 | ? | 23µM*
c1ccc(-c2nc(N3CCCCCC3)nc(-n3ccnc3)n2)cc1 | 3% | ? | 0 | 4 | -3 | ?
CN(C)c1ccc(/C=C/c2cc[n+](C)c3ccc4ccccc4c23)cc1 | · | 0.089µM* | · | · | · | ?
CC12CCC(=O)C=C1CCC1C2C(O)CC2(C)C(c3csc(N)n3)CCC12 (centres undefined) | · | 3.7µM* | 4 | -3 | -17 | 3.3µM*
Cc1ccc2nc(-c3cccc(NC(=O)CSc4ccc(Cl)cc4)c3)oc2c1 | 5% | 26µM* | · | · | · | 9.2µM*
Cc1ccc(CN(C(=O)COc2ccccc2[N+](=O)[O-])c2ccccn2)o1 | -5% | ? | · | · | · | ?
Oc1ccccc1/C=N/NC(=S)NC1CC2CC1C1C=CCC21 (centres undefined) | 9% | 3.7µM* | ? | ? | ? | 4.1µM*
CCCc1cc(NCc2ccccn2)n2nc(C)c(-c3ccccc3)c2n1 | 7% | 0.58µM* | 12 | 15 | 22 | 0.92µM*
COc1ccccc1OC(C)C(=O)Nc1cccc(-c2nc3ccccc3s2)c1 (centres undefined) | -2% | 21µM* | · | · | · | 12µM*
COc1cc2c(cc1OC)C1C(=O)c3c(O)cc4c(c3OC1CO2)C=CC(C)(C)O4 (centres undefined) | 19%[56.1 µM] | 0.65µM* | · | · | · | 0.41µM*
CCN1CCCc2cc(CN(CCN3CCOCC3)C(=S)Nc3cc(F)cc(F)c3)ccc21 | 5% | ? | ? | · | -13 | 21µM*
COc1ccc(Nc2nc(C)nc3sc4c(c23)CCC4)cc1O | 2% | 15µM* | -3 | -9 | 50 | 13µM*
Cc1ccc(C)c(N2CCN(c3ccc(N4C(=O)COCC4=O)cc3[N+](=O)[O-])CC2)c1 | 6% | 0% | 2 | -1 | 27 | -8%
Cc1c(C#N)c(N=CN(C)C)c(C(=O)c2ccccc2)n1-c1ccc(Br)cc1 | 6% | 18µM* | -12 | 5 | 0 | ?
CCC(C)Cn1c(/C=C/c2ccccc2)nc2ccccc21 (centres undefined) | · | 9.2µM* | · | · | · | 9.2µM*
O=C(Nc1ncc([N+](=O)[O-])s1)c1ccccc1Br | 8% | 21µM* | 20 | · | 25 | 18µM*
Cc1ccc2c(CC(=O)N3CCN(S(=O)(=O)c4ccc5c(c4)OCCO5)CC3)coc2c1 | 4% | -14% | 3 | 0 | -6 | ?
CCN(CC)CCSc1nnc2c3cc(F)ccc3n(C)c2n1 | -1% | -23% | · | · | · | ?
CCc1ccccc1NC(=O)C1CCCN(S(=O)(=O)c2cccc3nsnc23)C1 (centres undefined) | 2% | ? | · | · | · | ?
CC1Sc2ccc(S(=O)(=O)CCC(=O)NCc3cccs3)cc2NC1=O (centres undefined) | 2% | -30% | 2 | 1 | 38 | 0%
COc1cccc2sc(N(CCN(C)C)C(=O)/C=C/c3cccs3)nc12 | 5% | ? | -3 | 3 | -6 | 21µM*
N#C/C(=C/c1ccc(Br)s1)C(=O)NCCc1c[nH]c2ccccc12 | 8% | 23µM* | -10 | -1 | ? | 21µM*
C[C@@H](C(=O)NC1CCN(Cc2ccccc2)CC1)N1C(=O)N2CCc3c([nH]c4ccccc34)[C@@]2(C)C1=O | · | 23µM* | -7 | -12 | -18 | ?
